molecular target: ALDH9A1; assay: pooled miR-30 sensor sort-seq; sequence = guide strand; settings: shRNA
Further: reference of the scale not given here.

| Sequence | sensor-assay potency score (higher = more potent) |
| --- | --- |
| TTCTCTAGAAGTATGTTACTGG | -0.159 |
| TAATATTCGATTGTCACACGGC | 0.406 |
| TCTCATGTAATATCCATCCTTT | -0.314 |
| TTTGCCACTTTGACAAACCCAA | -0.698 |

molecular target: ALG10B; assay: as above; settings: shRNA

| Sequence | sensor-assay potency score (higher = more potent) |
| --- | --- |
| ACTATAACAATGAACAAGCATA | -1.35 |
| TTGCATAGCAACTCAGTTCACA | -0.443 |
| TTCATGACTACTCCGATCGCCA | -0.64 |
| TAAAGTGTTGGAAATACTGCTA | -0.0567 |
| TTTCTGAGGAACTATAACAATG | -1.85 |
| TTTTGTGCAATGACATTCCCTG | 0.314 |
| TAATTTTGCTAGGAGACAGGAG | -0.56 |
| TATTTCAGAATTGCATATCTTT | -0.42 |

molecular target: ALG3; assay: as above; settings: shRNA

| Sequence | sensor-assay potency score (higher = more potent) |
| --- | --- |
| ATAGATCAAGAAGACAAGCAGC | -0.15 |
| ATAGTCATAGGTACCATTGATG | -0.727 |
| TAGGTACCATTGATGACGCCTT | -0.738 |
| AAGAGCAGCACATTCATCTTCA | 0.161 |
| TAAAGATGTACACGAAACCAGC | -1.12 |
| TATAGTCATAGGTACCATTGAT | -0.777 |
| TATGTGTTCCAGGAGAGCTCGA | -0.768 |
| TTGATGACGCCTTCTACCTCGG | -0.378 |
| ATGTACACGAAACCAGCTGGGT | -1.42 |
| TGAGGGTAGACTCAGGTCCTGA | -1.65 |
| TGGGTCATTGAAGAGCCGCAGC | -1.28 |
| TAGAACTGGTAGTGGAGGGAGC | -0.534 |
